The results in this text go back to PubChem BioAssay (NCATS).

Experiment [1] has as its target Calcium and integrin-binding protein 1 (Homo sapiens) (UniProt Q99828). Put plainly: Primary qHTS for Identification of Calcium Integrin Binding Protein 1 (CIB1) Competitor (AID 1508620). Also: top concentration of the series differs between compounds. As to conditions: CIB1-GST / FITC-alphaIIb peptide fluorescence polarization; series mostly up to 114 µM. The procedure, abridged: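 Fluorescence polarization competition: GST-tagged CIB1 (1 uM final) preincubated with compound 15 min at room temperature, then FITC-labelled alphaIIb peptide (100 nM final) added. After 15 min at room temperature, polarization read at Ex 480/Em 540.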

For experiment [2], the target named is Cytochrome P450 2D6 (Homo sapiens) (UniProt P10635). Put plainly: Cytochrome P450 family 2 subfamily D member 6 (CYP2D6) small molecule antagonists: luciferase biochemical (cell-free) qHTS assay (AID 1645840; active = well fitted curve in the direction sought with a large enough effect in the repeat runs; an effect the other way counts as inactive or inconclusive; also: nearly all actives have a fitted effect of over 55% in size; also: potency is read from the fitted curve at half-maximal effect). As to conditions: P450-Glo CYP2D6 enzyme, luciferin luminescence, 1 h; series mostly up to 57.4 µM. An outline of the steps:
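P450-Glo luminescent screen: recombinant CYP2D6 enzyme–proluciferin substrate mix preincubated with compound 10 min at room temperature, then NADPH regeneration added for 1 h at room temperature. Detection reagent added for 20 min; luciferin light read as relative luminescence units.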
In general terms: Quantitative high-throughput screening tests each substance at several concentrations.

The target of experiment [3] is Cytochrome P450 2C9 (Homo sapiens) (UniProt P11712). Put plainly: Cytochrome P450 family 2 subfamily C member 9 (CYP2C9) small molecule antagonists: luciferase biochemical (cell-free) qHTS assay (AID 1645842; active = well fitted curve in the direction sought with a large enough effect in the repeat runs; an effect the other way counts as inactive or inconclusive; also: nearly all actives have a fitted effect of over 55% in size; also: potency is read from the fitted curve at half-maximal effect). Conditions: P450-Glo CYP2C9 enzyme assay, luciferin luminescence; series mostly up to 57.4 µM. The procedure, abridged:
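Luminescence, after 20 min with luciferin detection reagent, reflected CYP2C9 turnover during a 1 h NADPH-driven reaction at 37C. Enzyme-substrate mix contained 0.4% bovine serum albumin and was preincubated with compound 10 min at room temperature.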

Experiment [4] in a line: Primary qHTS for inhibitors of nuclear receptor binding SET domain protein 2 (NSD2) in an isogenic RCH-ACV NSD2 p.E1099K mutant (9B) (AID 1645876). Also: potency is read from the fitted curve at half-maximal effect; nearly all actives have a fitted effect of over 70% in size. Conditions: RCH-ACV NSD2 E1099K (9B) viability, CellTiter-Glo, 72 h; series mostly up to 44.9 µM.
Experiment [5] in a line: Primary qHTS for inhibitors of nuclear receptor binding SET domain protein 2 (NSD2) in an RCH-ACV wild type WT cells (2C) (AID 1645877). Also: potency is read from the fitted curve at half-maximal effect; nearly all actives have a fitted effect of over 70% in size. Conditions: RCH-ACV (leukaemia line) NSD2 WT (2C) viability, CellTiter-Glo, 72 h; series mostly up to 44.9 µM.

Inconclusive results are not listed. Activity calls are given as the source filed them. Unless noted, calls follow the shape of the dose curve; as a rule, active = well fitted curve in the direction sought with a large enough effect; inconclusive = small, poorly fitted or top-dose-only effect, or another doubt; inactive = no such curve, though single readings can be large; an effect the other way counts as inactive or inconclusive.

Sequence of Calcium and integrin-binding protein 1 (Homo sapiens) (Q99828 whole entry, looked up): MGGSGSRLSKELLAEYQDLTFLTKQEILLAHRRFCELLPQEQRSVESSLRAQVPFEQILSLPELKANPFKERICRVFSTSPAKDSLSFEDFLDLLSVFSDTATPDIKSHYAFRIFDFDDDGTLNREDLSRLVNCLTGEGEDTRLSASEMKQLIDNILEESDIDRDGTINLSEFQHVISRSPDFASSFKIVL
Sequence of Cytochrome P450 2D6 (Homo sapiens) (P10635 whole entry, looked up): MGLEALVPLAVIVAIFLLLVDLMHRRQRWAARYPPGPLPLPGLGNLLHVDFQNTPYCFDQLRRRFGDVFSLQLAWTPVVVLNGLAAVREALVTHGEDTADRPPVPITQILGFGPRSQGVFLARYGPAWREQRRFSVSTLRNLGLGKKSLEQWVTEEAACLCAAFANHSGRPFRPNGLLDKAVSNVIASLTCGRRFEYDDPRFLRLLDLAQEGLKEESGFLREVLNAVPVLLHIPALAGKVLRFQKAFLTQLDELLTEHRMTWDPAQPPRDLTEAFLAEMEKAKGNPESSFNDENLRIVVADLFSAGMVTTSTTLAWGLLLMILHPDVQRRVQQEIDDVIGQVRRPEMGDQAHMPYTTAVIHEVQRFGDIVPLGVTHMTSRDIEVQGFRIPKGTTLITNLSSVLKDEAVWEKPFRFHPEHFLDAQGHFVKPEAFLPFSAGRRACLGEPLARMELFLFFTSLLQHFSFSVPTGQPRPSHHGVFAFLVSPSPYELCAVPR
Sequence of Cytochrome P450 2C9 (Homo sapiens) (P11712 whole entry, looked up): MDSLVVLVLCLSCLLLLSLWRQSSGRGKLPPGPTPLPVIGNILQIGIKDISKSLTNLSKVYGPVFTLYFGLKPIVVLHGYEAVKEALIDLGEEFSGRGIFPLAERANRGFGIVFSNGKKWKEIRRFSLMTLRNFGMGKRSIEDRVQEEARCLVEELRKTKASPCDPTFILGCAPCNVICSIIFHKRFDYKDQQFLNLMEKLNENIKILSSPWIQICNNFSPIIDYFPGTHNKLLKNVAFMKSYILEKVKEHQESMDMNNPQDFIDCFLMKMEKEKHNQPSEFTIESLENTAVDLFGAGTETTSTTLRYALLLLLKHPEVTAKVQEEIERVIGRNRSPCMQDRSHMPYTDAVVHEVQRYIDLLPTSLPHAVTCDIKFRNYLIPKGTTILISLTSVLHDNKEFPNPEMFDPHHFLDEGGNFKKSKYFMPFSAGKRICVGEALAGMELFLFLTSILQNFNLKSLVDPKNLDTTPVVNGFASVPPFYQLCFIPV

Turning to `CCC(CC)C(c1ccc(Nc2nc3ccccc3s2)cc1)n1cncn1` (stereo not given), in experiment [1], the Potency result was “inactive”. Further, the Potency was 2.39 µM (active) in experiment [2], 0.952 µM (active) in experiment [3], 18.6 µM (active) in experiment [4] and 18.6 µM (active) in experiment [5].

Turning to `C[C@H]1[C@H](/C=C/c2ccc(-c3ccccc3C#N)cn2)[C@@H]2[C@@H](C)OC(=O)[C@@H]2C[C@@H]1C`, the Potency result in experiment [1], in experiment [2] and in experiment [3] was “inactive” each time. In addition, the results for the Potency in experiment [4] and in experiment [5] were 14.5 µM (active) and 10.3 µM (active), respectively.

For the compound `O=C(CCl)Nc1cccc(NC2=NS(=O)(=O)c3ccccc32)c1`, the Potency entry in experiment [1] and in experiment [2] was “inactive” each time. Moreover, the Potency in experiment [3] was 15.1 µM (active); in experiment [4] it was 9.34 µM (active); in experiment [5], 6.61 µM (active).

For `CCOC(=O)C1(CCOc2ccccc2)CCN(Cc2ccc(O)c(Cl)c2)CC1`, in experiment [1], the Potency entry was “inactive”. Further, the Potency was 0.425 µM (active) in experiment [2], 6.01 µM (active) in experiment [3], 23 µM (active) in experiment [4] and 23 µM (active) in experiment [5].

Take `O=S(=O)(NCc1cccc2ccccc12)c1cc(Cl)c(Oc2cccc(N3CCNCC3)c2)s1`: in experiment [1], the Potency result is “inactive”. The Potency is 8.49 µM (active) in experiment [2], 1.69 µM (active) in experiment [3], 7.28 µM (active) in experiment [4] and 5.78 µM (active) in experiment [5].

`COc1ccccc1N1CCN(c2ncnc3n[nH]c(Br)c23)CC1`: the Potency entry in experiment [1] and in experiment [2] was “inactive” each time. Also, the figures for the Potency in experiment [3], in experiment [4] and in experiment [5] were 7.56 µM (active), 23 µM (active) and 16.3 µM (active), respectively.

With `Clc1ccc(Cn2c(Cc3ccccc3)nc3ccccc32)cc1`, the Potency result in experiment [1] was “inactive”. The Potency in experiment [2] is 10.7 µM (active); in experiment [3] it was 9.52 µM (active); in experiment [4], 11.5 µM (active); in experiment [5], 18.3 µM (active).

As to `Fc1ccc(-c2nc(C3CCNCC3)sc2-c2ccnc(NC3CC3)n2)cc1`, the Potency entry in experiment [1] was “inactive”. The Potency in experiment [2] is 6.01 µM (active); in experiment [3], 16.9 µM (active); in experiment [4], 8.17 µM (active); in experiment [5] it was 6.49 µM (active).
